For ten molecules, Percent Effect results are on record in ChEMBL document CHEMBL3988442, “University of Dundee, Small-Polar-MMV Screening Library” (2021).

For some assays here: Entries with a potency or affinity are not part of this list.

Set-up in all cases: scale not given: direction of the effect not stated beside the values
Experiment [1] deals with Protein translocase subunit SecA (Escherichia coli (strain K12)) (UniProt P10408). As to the kind of experiment: Assay to Identify E. coli SecA ATPase Inhibitors. In kind it is functional. The conditions noted are these: 30 µM.
Experiment [2] deals with T1, Ubiquitin-activating enzyme e1, putative (Leishmania donovani (strain BPK282A1)) (UniProt E9BSI1).
T1 sequence (whole entry): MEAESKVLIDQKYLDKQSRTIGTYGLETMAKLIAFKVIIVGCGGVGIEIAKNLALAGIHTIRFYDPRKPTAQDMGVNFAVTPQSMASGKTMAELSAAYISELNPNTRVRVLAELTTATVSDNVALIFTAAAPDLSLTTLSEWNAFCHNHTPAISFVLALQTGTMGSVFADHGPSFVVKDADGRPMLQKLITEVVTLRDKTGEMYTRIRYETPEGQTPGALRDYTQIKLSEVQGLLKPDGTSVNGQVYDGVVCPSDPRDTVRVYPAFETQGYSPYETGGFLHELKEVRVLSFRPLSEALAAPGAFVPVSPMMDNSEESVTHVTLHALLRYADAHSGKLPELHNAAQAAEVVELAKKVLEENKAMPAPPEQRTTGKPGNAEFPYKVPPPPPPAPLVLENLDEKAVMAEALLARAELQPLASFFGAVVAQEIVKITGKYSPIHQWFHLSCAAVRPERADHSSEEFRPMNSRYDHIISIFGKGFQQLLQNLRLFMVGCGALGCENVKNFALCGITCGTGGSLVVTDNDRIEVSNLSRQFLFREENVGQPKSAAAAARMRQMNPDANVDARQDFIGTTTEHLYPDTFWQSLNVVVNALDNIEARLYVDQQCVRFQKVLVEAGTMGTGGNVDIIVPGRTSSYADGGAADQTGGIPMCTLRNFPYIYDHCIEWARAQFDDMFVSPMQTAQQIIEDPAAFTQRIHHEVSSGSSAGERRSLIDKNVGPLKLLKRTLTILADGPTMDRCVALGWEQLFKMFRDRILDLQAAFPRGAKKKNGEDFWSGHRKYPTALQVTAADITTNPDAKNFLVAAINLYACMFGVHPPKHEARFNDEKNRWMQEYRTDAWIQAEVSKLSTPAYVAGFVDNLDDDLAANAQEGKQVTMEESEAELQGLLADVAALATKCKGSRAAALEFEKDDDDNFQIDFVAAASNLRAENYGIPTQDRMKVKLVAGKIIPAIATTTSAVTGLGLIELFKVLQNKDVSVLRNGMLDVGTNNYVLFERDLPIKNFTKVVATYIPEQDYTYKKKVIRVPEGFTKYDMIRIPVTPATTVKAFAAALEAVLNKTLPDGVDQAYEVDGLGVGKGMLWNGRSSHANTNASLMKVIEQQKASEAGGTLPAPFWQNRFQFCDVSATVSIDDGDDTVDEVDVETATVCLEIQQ
The experiment is described as follows: Leishmania donovani Ubiquitin Activating Enzyme (LdE1). The experiment is classed as functional. The following applies: 30 µM.

In experiment [3] the target is AMP-activated protein kinase, AMPK (Homo sapiens) (UniProt P54646+O43741+P54619+Q9UGJ0+Q9Y478+Q13131+Q9UGI9). The experiment is described as follows: AMP-dependent Kinase enzyme assay. An in vitro enzyme assay that detects ADP turnover that is directly proportional to AMPK activity. This uses naive AMPK that is activated during the assay with MK-8722. In kind it is functional. The conditions noted are these: 30 µM.

The target of experiment [4] is Sialic acid-binding Ig-like lectin 9 (Homo sapiens) (UniProt Q9Y336). As to the kind of experiment: Hs-Siglec9 ALPHAscreen SOP 20170721. The conditions noted are these: 10 µM. In general terms: In Alpha technology, singlet oxygen from a donor bead excites a nearby acceptor bead.
Another experiment concerns Trypanosoma cruzi. The experiment is described as follows: Trypanosoma cruzi phosphomannomutase and mannose-1-phosphate guanylyltransferase assay. In kind it is functional. The conditions noted are these: 10 µM.
For experiment [5], the target named is T2, Arginase-2, mitochondrial (Homo sapiens) (UniProt P78540).
T2 sequence (whole entry): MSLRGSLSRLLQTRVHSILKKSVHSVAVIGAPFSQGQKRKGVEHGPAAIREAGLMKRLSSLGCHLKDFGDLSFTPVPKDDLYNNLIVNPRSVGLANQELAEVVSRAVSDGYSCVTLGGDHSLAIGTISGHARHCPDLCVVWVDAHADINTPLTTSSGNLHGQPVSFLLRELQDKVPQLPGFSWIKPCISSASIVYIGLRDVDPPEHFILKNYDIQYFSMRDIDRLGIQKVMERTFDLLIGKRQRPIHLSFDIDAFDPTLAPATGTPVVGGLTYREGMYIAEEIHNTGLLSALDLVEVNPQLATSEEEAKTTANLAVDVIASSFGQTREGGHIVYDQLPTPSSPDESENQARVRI
As to the kind of experiment: in vitro enzyme assay to detect the production of urea directly proportional to the activity of Arginase II. Note: in the data most compounds retested in dose-response had high values. The experiment is classed as functional. The conditions noted are these: 33.3 µM.

Experiment [6] has as its target T3, Proteasome subunit beta (Trypanosoma cruzi) (UniProt O96673).
T3 sequence (whole entry): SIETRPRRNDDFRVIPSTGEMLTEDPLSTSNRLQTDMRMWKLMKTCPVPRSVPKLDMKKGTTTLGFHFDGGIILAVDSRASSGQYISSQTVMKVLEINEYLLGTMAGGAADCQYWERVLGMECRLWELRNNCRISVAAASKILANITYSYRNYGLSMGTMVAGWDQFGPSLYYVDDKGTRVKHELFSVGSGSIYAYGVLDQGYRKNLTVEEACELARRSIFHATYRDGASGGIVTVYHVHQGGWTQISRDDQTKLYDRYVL
As to the kind of experiment: Trypanosoma cruzi proteasome chymotrypsin-like activity (TcProtChymo) assay. Note: in the data most compounds retested in dose-response had high values. The experiment is classed as functional. The conditions noted are these: 9.37 µM.

For a further experiment, the species on record is Homo sapiens. As to the kind of experiment: To identify inhibition of the IFN signalling (Jak-Stat) pathway via expression of an eGFP reporter gene under the control of an IFN-stimulated response element (ISRE) containing MxA promoter. In kind it is functional. The conditions noted are these: 30 µM. A general note: In a reporter assay the amount or activity of a reporter protein is the signal.

The target in experiment [7] is T4, Tyrosyl-tRNA synthetase, putative (Trypanosoma cruzi (strain CL Brener)) (UniProt Q4DSP6).
T4 sequence (whole entry): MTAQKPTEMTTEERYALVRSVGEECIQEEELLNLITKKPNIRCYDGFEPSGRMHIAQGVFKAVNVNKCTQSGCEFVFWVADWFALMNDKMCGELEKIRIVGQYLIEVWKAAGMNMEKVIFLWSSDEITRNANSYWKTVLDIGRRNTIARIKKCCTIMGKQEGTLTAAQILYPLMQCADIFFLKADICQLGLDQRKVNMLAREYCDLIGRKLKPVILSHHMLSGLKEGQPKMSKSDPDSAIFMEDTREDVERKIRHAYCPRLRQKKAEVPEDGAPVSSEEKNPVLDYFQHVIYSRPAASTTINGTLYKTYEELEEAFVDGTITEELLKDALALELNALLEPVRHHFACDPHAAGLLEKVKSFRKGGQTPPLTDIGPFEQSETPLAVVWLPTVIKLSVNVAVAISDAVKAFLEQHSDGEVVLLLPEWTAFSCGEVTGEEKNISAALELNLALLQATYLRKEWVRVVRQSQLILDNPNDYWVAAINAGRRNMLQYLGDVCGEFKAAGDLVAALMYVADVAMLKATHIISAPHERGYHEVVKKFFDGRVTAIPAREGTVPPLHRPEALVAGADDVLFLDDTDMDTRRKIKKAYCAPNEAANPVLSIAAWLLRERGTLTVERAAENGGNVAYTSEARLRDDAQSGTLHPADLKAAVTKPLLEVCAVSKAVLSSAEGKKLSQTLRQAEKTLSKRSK
The experiment is described as follows: Trypanosoma cruzi tyrosyl tRNA synthetase (TcYRS) _High Tyrosine SOP. Note: in the data most compounds retested in dose-response had high values. In kind it is functional. The following applies: 30 µM.

In experiment [8] the target is T4, Tyrosyl-tRNA synthetase, putative (Trypanosoma cruzi (strain CL Brener)). As to the kind of experiment: Trypanosoma cruzi tyrosyl tRNA synthetase (TcYRS) SOP. In kind it is functional. The following applies: 30 µM.
The target of experiment [9] is Chromo domain-containing protein 1 (Saccharomyces cerevisiae (strain ATCC 204508 / S288c) (Baker's yeast)) (UniProt P32657). As to the kind of experiment: ScCHD-1 Enzyme Inhibition Assay. Note: in the data most compounds retested in dose-response had high values. In kind it is functional. The conditions noted are these: 30 µM.
Sequence of Chromo domain-containing protein 1 (Saccharomyces cerevisiae (strain ATCC 204508 / S288c) (Baker's yeast)) (P32657 whole entry, the tested form may be a part): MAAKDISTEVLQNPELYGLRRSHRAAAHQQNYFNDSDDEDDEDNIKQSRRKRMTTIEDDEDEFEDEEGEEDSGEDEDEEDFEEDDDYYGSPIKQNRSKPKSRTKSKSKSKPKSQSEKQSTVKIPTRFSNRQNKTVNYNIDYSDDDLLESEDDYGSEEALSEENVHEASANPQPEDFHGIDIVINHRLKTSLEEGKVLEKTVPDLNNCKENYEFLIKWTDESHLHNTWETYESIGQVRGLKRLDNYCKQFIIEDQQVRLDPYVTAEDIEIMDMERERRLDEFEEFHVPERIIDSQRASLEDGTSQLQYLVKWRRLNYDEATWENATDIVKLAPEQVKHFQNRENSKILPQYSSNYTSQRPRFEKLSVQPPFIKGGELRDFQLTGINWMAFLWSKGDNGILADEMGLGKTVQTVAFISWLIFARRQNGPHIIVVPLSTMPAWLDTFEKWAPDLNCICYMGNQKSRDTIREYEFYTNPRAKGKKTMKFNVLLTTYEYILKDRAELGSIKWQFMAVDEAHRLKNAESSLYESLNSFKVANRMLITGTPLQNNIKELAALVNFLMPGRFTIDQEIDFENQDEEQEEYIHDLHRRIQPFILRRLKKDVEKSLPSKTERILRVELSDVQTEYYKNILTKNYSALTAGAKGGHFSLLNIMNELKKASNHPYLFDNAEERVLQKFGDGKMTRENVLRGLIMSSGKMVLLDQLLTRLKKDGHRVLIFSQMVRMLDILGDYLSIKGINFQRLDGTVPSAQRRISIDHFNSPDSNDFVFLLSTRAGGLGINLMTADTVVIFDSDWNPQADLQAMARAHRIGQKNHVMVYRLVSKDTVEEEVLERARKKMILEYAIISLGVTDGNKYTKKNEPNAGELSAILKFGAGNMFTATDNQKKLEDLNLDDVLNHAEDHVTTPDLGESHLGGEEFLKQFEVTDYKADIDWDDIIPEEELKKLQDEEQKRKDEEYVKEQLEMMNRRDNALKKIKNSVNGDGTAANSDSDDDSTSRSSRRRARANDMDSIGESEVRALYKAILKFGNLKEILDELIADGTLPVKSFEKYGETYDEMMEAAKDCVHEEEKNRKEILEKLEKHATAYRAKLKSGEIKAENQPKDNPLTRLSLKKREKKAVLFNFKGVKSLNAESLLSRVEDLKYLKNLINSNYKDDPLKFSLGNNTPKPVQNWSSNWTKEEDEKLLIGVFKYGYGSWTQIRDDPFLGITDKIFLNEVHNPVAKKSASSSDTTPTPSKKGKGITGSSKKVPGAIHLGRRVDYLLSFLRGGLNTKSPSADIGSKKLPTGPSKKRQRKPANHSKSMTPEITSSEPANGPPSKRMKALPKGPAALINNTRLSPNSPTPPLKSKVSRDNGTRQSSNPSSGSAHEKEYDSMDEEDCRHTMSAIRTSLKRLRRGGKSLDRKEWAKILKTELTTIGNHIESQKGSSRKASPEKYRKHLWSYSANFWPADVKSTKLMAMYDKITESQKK

Sequence of Sialic acid-binding Ig-like lectin 9 (Homo sapiens) (Q9Y336 whole entry): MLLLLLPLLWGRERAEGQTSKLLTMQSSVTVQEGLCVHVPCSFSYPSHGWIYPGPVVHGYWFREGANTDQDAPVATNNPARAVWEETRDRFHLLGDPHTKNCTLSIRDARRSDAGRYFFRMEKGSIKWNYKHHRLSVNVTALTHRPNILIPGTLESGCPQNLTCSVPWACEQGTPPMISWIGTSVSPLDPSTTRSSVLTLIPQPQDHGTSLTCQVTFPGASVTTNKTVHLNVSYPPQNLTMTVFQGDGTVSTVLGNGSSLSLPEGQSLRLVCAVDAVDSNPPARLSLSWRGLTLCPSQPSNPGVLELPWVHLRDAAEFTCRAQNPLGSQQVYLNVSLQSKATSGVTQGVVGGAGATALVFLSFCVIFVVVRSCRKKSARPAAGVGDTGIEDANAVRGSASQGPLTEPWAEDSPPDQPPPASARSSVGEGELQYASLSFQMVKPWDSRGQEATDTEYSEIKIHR
Sequence of Protein translocase subunit SecA (Escherichia coli (strain K12)) (P10408 whole entry): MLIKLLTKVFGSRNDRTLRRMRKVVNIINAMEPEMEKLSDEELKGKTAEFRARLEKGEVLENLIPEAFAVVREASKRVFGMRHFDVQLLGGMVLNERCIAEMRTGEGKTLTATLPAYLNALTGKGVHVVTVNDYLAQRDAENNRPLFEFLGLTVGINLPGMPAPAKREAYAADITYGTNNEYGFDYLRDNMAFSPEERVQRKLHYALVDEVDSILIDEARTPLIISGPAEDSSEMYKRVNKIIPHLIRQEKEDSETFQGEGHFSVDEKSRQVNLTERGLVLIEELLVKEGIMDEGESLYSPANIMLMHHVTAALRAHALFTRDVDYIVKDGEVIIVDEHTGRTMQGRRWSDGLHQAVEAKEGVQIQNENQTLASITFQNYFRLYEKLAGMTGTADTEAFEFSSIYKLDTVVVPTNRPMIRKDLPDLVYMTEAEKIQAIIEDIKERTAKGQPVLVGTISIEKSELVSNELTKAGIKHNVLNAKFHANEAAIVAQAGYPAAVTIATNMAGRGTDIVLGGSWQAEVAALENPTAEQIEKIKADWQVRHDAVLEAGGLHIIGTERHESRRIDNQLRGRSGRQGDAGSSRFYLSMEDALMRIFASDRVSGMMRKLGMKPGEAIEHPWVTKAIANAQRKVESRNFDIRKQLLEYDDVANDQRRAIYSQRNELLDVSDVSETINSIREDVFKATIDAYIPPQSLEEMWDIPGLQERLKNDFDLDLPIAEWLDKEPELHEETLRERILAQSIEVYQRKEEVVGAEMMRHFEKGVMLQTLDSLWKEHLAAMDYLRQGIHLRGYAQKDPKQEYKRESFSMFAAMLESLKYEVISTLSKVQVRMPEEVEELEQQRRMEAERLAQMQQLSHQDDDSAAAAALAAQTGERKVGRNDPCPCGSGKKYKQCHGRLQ

On to `Cc1nc(NCCc2ccc(Cl)cc2)cc(C(=O)N2CCCCC2)n1`, for which the Percent Effect in experiment [1] is -1.97%; in [2] it was 7.79%; in [3], 7.85%; in experiment [4] it was -0.26%; in the experiment on Trypanosoma cruzi it was -8.16%; in experiment [5], -16.6%. In addition, the Percent Effect in experiment [6] was 22.6%; in the experiment filed under Homo sapiens, 10.8%; in experiment [7], 0%; in experiment [8], 1.24%; in experiment [9], -2.69%.
With `Cc1noc(C)c1CN1CCN(C(=O)Cn2cncn2)CC1`, the Percent Effect in experiment [1] was -5.62%; in experiment [2], 5.41%; in experiment [3], -0.877%; in experiment [4] it was 5%; in the experiment on Trypanosoma cruzi, 2.83%; in [5] it was 3.72%. The Percent Effect in experiment [6] was -5.24%; in the experiment listed under Homo sapiens, -2.96%; in experiment [7], 2.15%; in experiment [8], 11.1%; in experiment [9], -4.36%.
On to `Cc1nn(C)c2c(N3CCN(C(=O)NC4CCCCC4)CC3)ncnc12`, for which the Percent Effect in [1] is -1.64%; in experiment [2], 9.33%; in [3] it was -2.22%; in experiment [4], -3.41%; in the experiment with Trypanosoma cruzi, -5.5%; in experiment [5], 0.528%. Also, the Percent Effect in experiment [6] is 11.7%; in the experiment listed under Homo sapiens, 0.346%; in experiment [7] it was 2.12%; in [8] it was 5.13%; in experiment [9] it was -10.1%.
As for `CCN(C)S(=O)(=O)N(CC)Cc1ccc2c(c1)OCO2`, the Percent Effect was -5.09% in experiment [1]; 15.6% in [2]; 0.454% in experiment [3]; 4.35% in [4]; -4.49% in the experiment with Trypanosoma cruzi; 1.42% in experiment [5]. The Percent Effect in experiment [6] is 8.11%; in the experiment listed under Homo sapiens, 11.3%; in [7], 4.85%; in experiment [8], 19.5%; in experiment [9] it was -8.91%.
In the case of `COCCN(Cc1ccc(F)cc1Cl)C(=O)c1cccc[n+]1[O-]`, the Percent Effect in experiment [1] was -4.42%; in experiment [2] it was -1.39%; in [3] it was 3.97%; in [4], -0.933%; with Trypanosoma cruzi, -1.65%; in experiment [5], 6.18%. Moreover, the Percent Effect in [6] was 12.3%; in the experiment filed under Homo sapiens it was -7.04%; in experiment [7], 1.05%; in [8] it was 7.69%; in [9], -2.92%.
With `O=C(O)c1cc(S(=O)(=O)Nc2ccc(Cl)cc2)cc2c1OCCO2`, the Percent Effect was -4.18% in experiment [1]; -8.86% in experiment [2]; 4.72% in [3]; 2.13% in [4]; -2.97% with Trypanosoma cruzi; 4.09% in experiment [5]. Besides, the Percent Effect in experiment [6] was 8.75%; in the experiment listed under Homo sapiens, -2.12%; in experiment [7], -18.8%; in experiment [8], -15.2%; in experiment [9] it was -21.4%.
For the molecule `COc1cccc(N2CCN(CC(O)c3cc(C)ccc3C)CC2)c1` (stereo not given), the Percent Effect in experiment [1] is -1.87%; in experiment [2] it was 10.5%; in [3] it was -6.71%; in [4], -9.14%; in the experiment on Trypanosoma cruzi it was -8.67%; in experiment [5], 2.37%. Further, the Percent Effect in experiment [6] was 18.5%; in the experiment listed under Homo sapiens it was -5.38%; in [7], 7.45%; in [8], 7.79%; in experiment [9], -5.09%.
On to `O=C(c1coc(COc2cccc(F)c2)n1)N1CC[C@H](O)[C@@H](O)C1`, for which the Percent Effect in [1] is -4.21%; in experiment [2] it was 2.7%; in [3], 0.202%; in [4] it was 8.13%; with Trypanosoma cruzi, 1.93%; in [5], 3.33%. The Percent Effect in experiment [6] is 10.2%; in the experiment listed under Homo sapiens it was 7.51%; in [7], 5.82%; in [8], 9.76%; in [9] it was -4.67%.
As to `O=C(c1cccn2ccnc12)N1CCCN(c2cccnn2)CC1`, the Percent Effect in [1] was -3.74%; in [2] it was -5.2%; in [3], 6.04%; in [4] it was 5.27%; in the experiment on Trypanosoma cruzi, 4.8%; in experiment [5], 1.9%. Moreover, the Percent Effect is -0.404% in experiment [6]; -11.5% in the experiment listed under Homo sapiens; 0.952% in experiment [7]; 2.35% in experiment [8]; -10.1% in experiment [9].
Turning to `CCc1nnc2n1CCN(Cc1ccc(C(=O)N3CCCC3)cc1)C2`, the Percent Effect in experiment [1] is -2.96%; in experiment [2] it was 13.5%; in experiment [3], 2.51%; in [4] it was -7.2%; in the experiment with Trypanosoma cruzi, -2.69%; in experiment [5] it was -4.25%. In addition, the Percent Effect in experiment [6] was 12.8%; in the experiment listed under Homo sapiens it was 17.1%; in experiment [7], 6.93%; in [8], 15.8%; in experiment [9], -4.5%.
